Data from PubChem BioAssay AID1347426 (Functional Genomics Laboratory (NCATS/FGL), 2020).
Out of some 31,000 sequences screened, about 1,400 (4.5%) were called active. This is one part of a sample in which actives are shown more often than they occur. Values without a mark were called inactive.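 How the source made its calls: active means median seed-adjusted z-score above 1 or below -1; inactive means the rest.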

Test: Novel Modifiers of Survival Motor Neuron (SMN) Protein: Gene Identification via Genome-wide siRNA Screen;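 further: luminescence tracks full-length SMN protein made from the SMN2 reporter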
Conditions: HEK293T SMN2-luciferase reporter, siRNA knockdown, 72 h; actives lie on both sides
Summary of the method: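 HEK293T cells stably carrying an SMN2 promoter/splicing cassette–luciferase reporter were reverse-transfected with 1 pmol siRNA per well (druggable-genome library, 3 siRNAs per gene) and grown 72 h at 37 °C. Luminescence, normalized to negative-control siRNA and log10-transformed, was scored as MAD.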

| Sequence | median seed-adjusted z-score |
| --- | --- |
| GCUCCUUGCUACCAUAGUATT against CCBP2 | -0.0896 |
| AGAUAAGAAUCGCAUGACATT against ARHGAP9 | 0 |
| AGGGCUUGUUUGACAACUUTT against CHTF18 | 0.371 |
| GCAGGAGCUGUAUUUGAUGTT against NUDT6 | 0.281 |
| GGCUACAAAUGUUCAUCGATT against LRP6 | -0.116 |
| GCAGCGUAGUUUUUGCGGATT against DOCK2 | 0.151 |
| CGAACUUCCUCAUCGGCAATT against PRLHR | 0 |
| GACAGUUUCCCUACAAGAATT against MAP2K7 | -0.772 |
| GAUGGAAACAUUGAAUAUATT against GTPBP2 | -0.166 |
| GGAGGGUCUUCAUCGCUGATT against POLR2C | -2.95 (active) |
| UCAAUGCCUCCUUAAUUUUTT against ZNF321 | -0.642 |
| CGAACCAUUUCAUCACGUATT against MARS2 | -0.00523 |
| GGACCGGAGCAGUAUAGAATT against TRIM37 | -0.108 |
| AGUUGUAAAUUUACAAAGATT against UNC119 | 0.171 |
| GCAUUUGUAGGGUUACGGATT against GABRG1 | 0.312 |
| CAUUCGAUCUAGCAAAUUATT against TUBB1 | -0.289 |
| CAUCUUAUCUACAUCUUAUTT against KCNK18 | 0.115 |
| GCUUCUAAAUGUGAGACGATT against GCNT4 | -0.0629 |
| GAUCGAAUCUUUAAGGUCUTT against EIF2C1 | 0.215 |
| GGUGGUUGCUGUAUAUGGATT against KCTD9 | 1.31 (active) |
| CGAGAGGGCUGUUUCCAAATT against LIMS3 | -0.078 |
| GAGUGAUAUGAAACGGAAATT against NVL | 0.701 |

| Sequence | median seed-adjusted z-score |
| --- | --- |
| GUGGUGCAGUUUUUCGUAATT against THOC2 | -1.22 (active) |
| GGCUUAAACUUAGAGUCAATT against MYLIP | 0.652 |
| GGUUUCAAGAUAACCCAAATT against POU2F3 | -1.53 (active) |
| AGAGGAUCCUGAACUCCAATT against MYO19 | 0.0987 |
| GUUCGAAUCAAGAACCCUATT against NT5C3 | -0.456 |
| GCACUGAUGUAAAUUACUUTT against RAB6C | -1.08 (active) |
| GGCUAUUAACCGAAGCAAATT against TSPAN31 | -1.13 (active) |
| GCAUAGGCCCAGUAACUUATT against SLC25A34 | -0.256 |
| GGUGAAGGUAGAUCAAAGATT against EIF2AK2 | 0.419 |
| GAACAUCCGUGAGCAAGGATT against KCNJ8 | 0.329 |
| CGACAUAACUAUGUUCGGATT against ETF1 | -1.12 (active) |
| ACUCCUACAUGUACAUUCUTT against KCNE3 | -1.33 (active) |
| CGGUUACGAUAAUGCGUUATT against ENPP5 | -0.0499 |
| GUGCUAAAGAUCAUUGAUATT against TRIM32 | 0.109 |
| CAGUAGCAGUGGAAUGGGATT against RBMX | 0.0941 |
| GUUGUUCCUUUGUAUCCAATT against DHX32 | -0.12 |
| GUAUCAAUCUAGAGCACAATT against MYOZ2 | 0.315 |
| CAAGAAUCUUAAGAUAGAATT against CD4 | -0.566 |
| GGAGGGACAAGAUCAACAATT against USF2 | 0.352 |
| GGAACGAGAUUGUCAGAUUTT against POLR2B | -4.81 (active) |
| CUACGACGGUGAUAUUGGATT against HDAC2 | -1.27 (active) |
| GCAACACCGACGUAAAGAATT against ALOX5 | -0.201 |

| Sequence | median seed-adjusted z-score |
| --- | --- |
| CCAGUACGCUAUGGACGUATT against MDN1 | 0.187 |
| AGCUUUUGUUGAGAGUUCATT against YY1 | 1.94 (active) |
| GCAACACCAUCGUCUGUGATT against P2RY13 | -0.0427 |
| AGUUGGGAUUAAUACUUCATT against CCL7 | 0.23 |
| GGCCGGUGUUUGACGACAATT against STK32C | -0.311 |
| CGUUCUAUCAACAAACUCATT against EIF2S1 | -0.175 |
| GCAAUUUGCUGUUGCCGAATT against RHBDD1 | 0.00277 |
| CGGAAAGUACUUAAACGGATT against PIAS4 | 0.265 |
| AGCCCAAGGUGGAACAAUCTT against CREM | -2.37 (active) |
| GCUGAUUUUUGCUAAUAAATT against ARL5A | 0 |
| AACAGUAUCUUUCAGAAUATT against TMPRSS5 | 1.25 (active) |
| GCAGAAACCCAGAUCGAGATT against PLAT | 0.246 |
| GGAUCCUACUGGUAAAACUTT against NUDT5 | 0.228 |
| GGGUUAAUGUUGAGGAAUUTT against NME7 | -0.331 |
| AAGCCUACCAGGUCAAGUATT against EVI5L | 0.0497 |
| GUAGCAGGGCUGAACCCAUTT against ZMAT5 | 0.292 |
| CCCAGUCAAUCAAAGGAAATT against CD3G | -0.0274 |
| GGACCGAAGUCAAUGGUUUTT against SMC2 | -0.052 |
| CGGAGUCUGCGCUUCGUUATT against ACP2 | -0.00569 |
| CAUUAUCUCGUUUCCGGAATT against IFNGR2 | 0.148 |
| GCAAGUUAGUGGAUUAAAATT against FOXP1 | -0.198 |
| GCAAAUACGUGUAGACCUATT against EXOSC9 | -0.00796 |

| Sequence | median seed-adjusted z-score |
| --- | --- |
| GAAUGCAAGAUUUUCGAUUTT against USH2A | 0.0673 |
| GGGACCAUCCUGUUCUUCATT against KCNK12 | 1.04 (active) |
| CCUCUAGAAGGAUCUAAUATT against MMP19 | 0.43 |
| GCAUCCUACCCGUUCCAUATT against MSX2 | -0.406 |
| AGAUUACGUUGAAGAACGATT against GNGT1 | -0.0382 |
| GGUGUUGUCUUGAGGUACATT against ADAMTS1 | 0.173 |
| GCACUGUCUACAUCCCUGATT against RHCG | 0.375 |
| GGUUAGCUUAUGUUACAUATT against E2F3 | -0.215 |
| CCAUUUUAGCUCUAGAAGATT against GSTA4 | -0.848 |
| CGCGGAAACUUGUCCCUAUTT against SP2 | -0.617 |
| CGGUUGAACUUCGAAAUAUTT against NF1 | -0.36 |
| CCAGCGCAACAAAGGAAAATT against HMX1 | 1.3 (active) |
| GACUGACACGGAAUAGUGUTT against ZNF286A | 0.0368 |
| GAGCGAAGGUCAUAAUACATT against MORC4 | 0.13 |
| CGGCCGCUCUAUAAGCUGATT against LLGL1 | -1.13 (active) |
| GCAACGAUGUUGCCUGGAATT against GPX1 | -0.0529 |
| CCAUCGCCUUGAAGGAGAATT against RNF31 | -0.687 |
| ACUGAAAGCUGAUUAAUUATT against KLK2 | 0.0716 |
| GGUGCUCUCGGUUGCACAATT against U2AF1 | 2.08 (active) |
| GAAAUACAAGGAAUCUGAATT against TMTC4 | -1.16 (active) |
| GAACGGGUAUGUGGAGAUATT against INHBA | 0.361 |
| GGACUAUGUCUGCCUAUGATT against SCN7A | 0 |

| Sequence | median seed-adjusted z-score |
| --- | --- |
| GGACUUCAAUAUCGCAGUATT against PLCE1 | 0.597 |
| GCAAGACUUUUGGUCGAAATT against ZNF816A | 0.39 |
| CAACCUCACUGACCGGCAATT against HOXD11 | -0.185 |
| GCUGAAGGCUUAUGAGUAUTT against KCNV2 | -1.13 (active) |
| GAAUUAUGGAUGACGAUAATT against CAPSL | -0.168 |
| GCGUGUAAAUUCUACUGCATT against RB1 | 0.49 |
| GGAAGACUAUUGGAUAGAATT against ARHGAP18 | 0 |
| GAAGGAGUUUGCACAGAAATT against DHDH | 0.522 |
| GCUGUGAGAUUUACUCUGATT against ALAS1 | -1.15 (active) |
| AGCGCGUCAUGAUGACCUATT against PER1 | 0.176 |
| GAGCGGACAUGAUAAGCAUTT against CD302 | 0.0818 |
| GCAAGUCCCGCAAAAAGAATT against NEIL1 | -0.168 |
| GGCUUAUACAAUGUCAACATT against HOXA7 | -0.129 |
| CGCAUUGCUUACUUACAAATT against PCDHA10 | 0.0404 |
| CGAAGUUCAAGUAUAGGUATT against RAG1 | -1.35 (active) |
| GCUUAUCUCGGCAAUCAAATT against PAPPA2 | -0.173 |
| CUCUGUGAAUUUGAAAUCATT against SNED1 | 0.148 |
| GACGAUGAAUGAAAAGGCATT against NRBP1 | -1.13 (active) |
| CAGGUGAUGUGAUAUCAUATT against VGLL2 | -0.0234 |
| CAGGCAAAGUUCGACAGUATT against HEPH | -0.293 |
